Laboratory results published in PubChem BioAssay (Tox21).
Records with an inconclusive call do not appear. Calls of active or inactive are those of the source. Unless noted, calls come from the whole dose curve; as a rule, active = well fitted curve in the direction sought with a large enough effect in the repeat runs; inconclusive = weak or mixed curves; inactive = no such curve, though single readings can be large; an effect the other way counts as inactive or inconclusive.

How the values were obtained:
[1] = qHTS RealTime-Glo MT Cell Viability Assay in HEK293 cells - 0 hour (AID 1224880); note: top concentration of the series differs between compounds; nearly all actives have a fitted effect of over 45% in size
Method in brief: (§1)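 Luminescence readout at each listed time point; HEK293, 600 cells/well, RealTime-Glo MT reagent added with cells; compounds pinned (23 nL in DMSO) after 5 h at 37 C; continuous culture at 37 C.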

[2] = A CellTox Green Cytotoxicity Assay to monitor cytotoxicity in HEK293 cells - 32 hour (AID 1224881); note: nearly all actives have a fitted effect of over 40% in size
Method in brief: (§2)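 Read-out: fluorescence of a cell-impermeant cyanine dye staining DNA of dead cells, proportional to cytotoxicity. HEK293, 600 cells/well with reagent, compound (23 nL DMSO) added after 5 h; reads at 0, 8, 16, 24, 32, 40 h.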

[3] = A CellTox Green Cytotoxicity Assay to monitor cytotoxicity in HepG2 cells - 0 hour (AID 1224882); note: nearly all actives have a fitted effect of over 35% in size
Method in brief: (§3)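 HepG2, 600 cells/well premixed w/ CellTox Green; 5 h settle, 37 C/5% CO2; pintool cpd add (DMSO); 37 C, 40 h; fluorescence read at 0, 8, 16, 24, 32, 40 h.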

[4] = A CellTox Green Cytotoxicity Assay to monitor cytotoxicity in HepG2 cells - 32 hour (AID 1224883); note: nearly all actives have a fitted effect of over 50% in size
Method in brief: as §3

[5] = A CellTox Green Cytotoxicity Assay to monitor cytotoxicity in HEK293 cells - 8 hour (AID 1224884); note: nearly all actives have a fitted effect of over 35% in size
Method in brief: as §2

[6] = qHTS RealTime-Glo MT Cell Viability Assay in HepG2 cells - 16 hour (AID 1224885); note: nearly all actives have a fitted effect of over 50% in size
Method in brief: (§4)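 Viability was tracked continuously by NanoLuc luminescence from prosubstrate reduced by living HepG2 cells, at successive time points over 40 h of compound exposure. Cells with reagent were preincubated 5 h at 37 °C before compound addition.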

[7] = qHTS RealTime-Glo MT Cell Viability Assay in HEK293 cells - 24 hour (AID 1224886); note: top concentration of the series differs between compounds; nearly all actives have a fitted effect of over 50% in size
Method in brief: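 Viability tracked continuously by luminescence as live cells reduce a prosubstrate for NanoLuc; HEK293 cells preincubated 5 h, compound-treated at 37 C, and read at 0, 8, 16, 24, 32 and 40 h.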

[8] = A CellTox Green Cytotoxicity Assay to monitor cytotoxicity in HEK293 cells - 16 hour (AID 1224888); note: nearly all actives have a fitted effect of over 35% in size
Method in brief: as §2

[9] = qHTS RealTime-Glo MT Cell Viability Assay in HepG2 cells - 0 hour (AID 1224889); note: nearly all actives have a fitted effect of over 50% in size
Method in brief: as §4

[10] = A CellTox Green Cytotoxicity Assay to monitor cytotoxicity in HepG2 cells - 8 hour (AID 1224890); note: nearly all actives have a fitted effect of over 45% in size
Method in brief: as §3

[11] = qHTS assay to identify small molecule antagonists of the estrogen receptor alpha (ER-alpha) signaling pathway using the BG1 cell line in the presence of 0.1 nM 17-beta-estradiol - cell viability counter screen (AID 1259241); note: nearly all actives have a fitted effect of over 40% in size
Method in brief: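 VM7Luc4E2 cells (endogenous full-length ER-alpha, 4xERE-luciferase), cultured 5 days in charcoal-stripped serum, exposed to compounds with 0.1 nM 17beta-estradiol (final) for 22 hr at 37C. Viability read in same wells as live-cell protease fluorescence after 30 min.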

[12] = qHTS assay to identify small molecule antagonists of the androgen receptor (AR) signaling pathway using the MDA cell line in the presence of 0.5 nM R1881 - cell viability counter screen (AID 1259242); note: nearly all actives have a fitted effect of over 45% in size
Method in brief: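 Live-cell protease fluorescence, CellTiter-Fluor, 30 min at 37C. Cells: MDA-kb2, 3,000/well, preincubated 5 hr. Compounds plus 0.5 nM R1881 final, 16 hr, 37C, 0% CO2.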

[13] = target: Estrogen receptor (Homo sapiens) (UniProt P03372); assay: qHTS assay to identify small molecule antagonists of the estrogen receptor alpha (ER-alpha) signaling pathway using the BG1 cell line in the presence of 0.1 nM 17-beta-estradiol (AID 1259244); note: nearly all actives have a fitted effect of over 50% in size
Estrogen receptor (Homo sapiens), sequence (P03372 whole entry, looked up): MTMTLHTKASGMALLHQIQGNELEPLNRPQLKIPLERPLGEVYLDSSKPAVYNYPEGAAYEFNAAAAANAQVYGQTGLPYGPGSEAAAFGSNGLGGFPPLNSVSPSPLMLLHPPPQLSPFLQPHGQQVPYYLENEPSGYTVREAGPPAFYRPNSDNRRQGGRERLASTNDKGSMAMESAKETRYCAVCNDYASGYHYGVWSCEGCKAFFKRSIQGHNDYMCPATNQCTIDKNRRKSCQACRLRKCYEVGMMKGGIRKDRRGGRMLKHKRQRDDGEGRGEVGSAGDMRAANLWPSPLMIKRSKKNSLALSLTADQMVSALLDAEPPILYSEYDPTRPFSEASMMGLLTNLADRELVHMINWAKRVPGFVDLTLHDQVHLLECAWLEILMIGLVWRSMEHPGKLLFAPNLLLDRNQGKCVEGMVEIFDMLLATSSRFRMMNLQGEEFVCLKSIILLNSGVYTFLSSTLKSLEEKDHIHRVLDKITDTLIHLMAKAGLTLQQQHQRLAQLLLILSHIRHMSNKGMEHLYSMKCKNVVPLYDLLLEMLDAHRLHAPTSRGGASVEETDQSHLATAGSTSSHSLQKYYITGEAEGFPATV
Method in brief: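 Luminescence after ONE-Glo (30 min, room temperature) measured ERE-luciferase activity in VM7Luc4E2 cells treated 22 h with compound and 0.1 nM final 17beta-estradiol as stimulator.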

[14] = qHTS assay to identify small molecule HDAC inhibitors (AID 1259364);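 note: wild-type HCT-116 cells with endogenous class I/II HDAC activity; top concentration of the series differs between compounds; nearly all actives have a fitted effect of over 45% in size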
Method in brief: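 HCT-116 (wild type), 1,500 cells/well, overnight; compound 2 hr 37C 5% CO2; HDAC-Glo I/II reagent 30 min RT; luminescence readout.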

[15] = qHTS assay to identify small molecule HDAC inhibitors - cell viability counter screen (AID 1259365)
Method in brief: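 Wild-type HCT-116 cells, 1,500/well, cultured overnight, then compound-treated 2 h at 37 C. Viability measured as ATP luminescence with CellTiter-Glo after 30 min at room temperature.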

[16] = qHTS assay to identify small molecule agonists of the sonic hedgehog signaling (Shh) pathway - cell viability counter screen (AID 1259366); note: nearly all actives have a fitted effect of over 50% in size
Method in brief: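 NIH/3T3-derived Gli1-Luc reporter cells, 2,000 per well, received compound after 4 h and were treated about 23 h at 37C. Viability measured in the same wells by CellTiter-Fluor fluorescence after 1 h.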

[17] = qHTS assay to identify small molecule antagonists of the sonic hedgehog signaling (Shh) pathway - cell viability counter screen (AID 1259367); note: nearly all actives have a fitted effect of over 55% in size
Method in brief: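 Conditioned medium drove Shh signaling in 3T3 Gli1-Luc cells exposed to compounds at 37C and 5% CO2. Viability was determined from CellTiter-Fluor fluorescence, with reagent incubated 1 hr after 23 hr of treatment.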

[18] = qHTS RealTime-Glo MT Cell Viability Assay in HEK293 cells - 8 hour (AID 1224887)
Method in brief: as §1

[19] = target: Androgen receptor (Homo sapiens) (UniProt P10275); assay: qHTS assay to identify small molecule antagonists of the androgen receptor (AR) signaling pathway using the MDA cell line in the presence of 0.5 nM R1881 (AID 1259243); note: nearly all actives have a fitted effect of over 50% in size
Androgen receptor (Homo sapiens), sequence (P10275 whole entry, looked up): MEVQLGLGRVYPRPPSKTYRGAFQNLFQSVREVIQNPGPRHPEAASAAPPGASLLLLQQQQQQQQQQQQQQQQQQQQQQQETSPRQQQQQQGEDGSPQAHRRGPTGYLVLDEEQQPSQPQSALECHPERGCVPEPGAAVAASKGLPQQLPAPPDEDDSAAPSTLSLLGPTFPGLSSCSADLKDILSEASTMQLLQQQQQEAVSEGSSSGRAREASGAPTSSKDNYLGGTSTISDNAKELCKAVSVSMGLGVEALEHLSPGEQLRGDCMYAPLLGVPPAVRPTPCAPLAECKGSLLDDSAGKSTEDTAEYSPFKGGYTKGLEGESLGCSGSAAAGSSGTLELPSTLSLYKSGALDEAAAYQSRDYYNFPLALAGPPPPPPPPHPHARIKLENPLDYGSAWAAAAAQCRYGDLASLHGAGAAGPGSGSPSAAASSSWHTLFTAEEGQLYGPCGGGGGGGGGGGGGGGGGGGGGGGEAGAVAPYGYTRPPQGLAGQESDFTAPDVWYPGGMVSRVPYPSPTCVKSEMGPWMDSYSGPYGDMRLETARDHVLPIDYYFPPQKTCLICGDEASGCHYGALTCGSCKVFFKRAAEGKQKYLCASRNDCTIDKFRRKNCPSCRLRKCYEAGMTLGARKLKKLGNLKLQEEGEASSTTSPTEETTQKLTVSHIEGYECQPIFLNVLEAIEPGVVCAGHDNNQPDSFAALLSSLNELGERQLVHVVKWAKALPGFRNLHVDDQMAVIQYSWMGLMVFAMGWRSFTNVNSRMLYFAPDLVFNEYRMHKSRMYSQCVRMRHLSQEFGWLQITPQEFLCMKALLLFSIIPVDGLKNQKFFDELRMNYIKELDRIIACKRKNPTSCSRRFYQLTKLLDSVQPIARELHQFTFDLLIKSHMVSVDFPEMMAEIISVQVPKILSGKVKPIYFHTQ
Method in brief: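 MDA-kb2, MMTV-luc (AR/GR elements); 3,000 cells/well; cpd + 0.5 nM R1881 final; 16 hr 37C, 0% CO2; ONE-Glo 30 min RT; luminescence.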

[20] = qHTS assay to identify small molecule phospholipidosis (PLD) inducers (AID 1259344; active = well fitted curve in the direction sought with a large enough effect; an effect the other way counts as inactive or inconclusive)
Method in brief: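 After 4 h attachment on collagen I, HepG2 cells were dosed with compound alongside LipidTOX Red, kept 24 h at 37 C, fixed, and imaged for lamellar phospholipid pits.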

Measured: Potency

CCOC(=O)C(=O)OCC
not listed: [18] | [19] | [20]
inactive: all other assays above

CCCCNC(=O)NCCCC
not listed: [7] | [20]
inactive: all other assays above

O=S(O)CO
not listed: [7] | [20]
inactive: all other assays above

Cc1[nH]c(=O)c(C#N)cc1-c1ccc2nccn2c1
not listed: [13] | [18] | [19]
inactive: all other assays above

ClC(Cl)(Br)Br
not listed: [7] | [20]
inactive: all other assays above

CCn1ccnc1CC1COc2ccccc2O1 (stereo unspecified)
not listed: [18]
inactive: all other assays above

CC(=O)CC(C)C
not listed: [13] | [18] | [20]
inactive: all other assays above

CCc1ccc(O)c(OC)c1
not listed: [13] | [18] | [19] | [20]
inactive: all other assays above

CCOC(=O)CCC(C)=O
not listed: [8] | [9] | [19] | [20]
inactive: all other assays above

CO[Si](CCCOCC1CO1)(OC)OC (stereo unspecified)
not listed: [8] | [18] | [19] | [20]
inactive: all other assays above

c1ccc(CC2=NCCN2)cc1
not listed: [7] | [19]
inactive: all other assays above

C=C1CC[C@H]2C[C@@H]1C2(C)C
not listed: [18] | [19] | [20]
inactive: all other assays above

COCCCOCCCOC
not listed: [4] | [19] | [20]
inactive: all other assays above

O=C1OC(=O)C2CCCCC12 (stereo unspecified)
not listed: [7] | [18] | [19] | [20]
inactive: all other assays above

NS(=O)(=O)c1ccc(C(=O)O)cc1
not listed: [4]
inactive: all other assays above

Nc1ccccc1S(=O)(=O)O
not listed: [7] | [13] | [19] | [20]
inactive: all other assays above

NC(=O)Nc1ccccc1
not listed: [7] | [18] | [19] | [20]
inactive: all other assays above
